AmpC inh detg = qHTS Inhibitors of AmpC Beta-Lactamase (assay with detergent) | Potency, µM (highest dose often 114 µM), hits mostly inhibitors | P00811 | AmpC hydrolysis of nitrocefin, absorbance 480 nm, 0.01% Triton | 370,000 compounds, 0.041% hits; further: nearly all actives have a fitted effect of over 25% in size
Target sequence (P00811 whole entry, looked up): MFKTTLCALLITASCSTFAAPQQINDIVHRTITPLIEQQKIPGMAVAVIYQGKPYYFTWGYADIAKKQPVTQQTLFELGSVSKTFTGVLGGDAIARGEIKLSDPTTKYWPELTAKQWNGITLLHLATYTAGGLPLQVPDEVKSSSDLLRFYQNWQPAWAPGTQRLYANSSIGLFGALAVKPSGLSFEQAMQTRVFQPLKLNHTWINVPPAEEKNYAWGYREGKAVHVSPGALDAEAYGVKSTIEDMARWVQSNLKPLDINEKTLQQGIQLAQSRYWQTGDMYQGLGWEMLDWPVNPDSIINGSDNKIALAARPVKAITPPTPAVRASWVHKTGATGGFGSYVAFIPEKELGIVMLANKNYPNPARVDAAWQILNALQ
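20 mM phosphate pH 7.0 + 0.01% (detergent screen) or 0.0001% Triton X-100; 5.3 nM AmpC reagent; cpd preinc 15 min RT; nitrocefin (800 uM stock) to start; A480 q20 s × 4 min; Activity was normalised to no-enzyme and no-compound control wells.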
AmpC no deterg = qHTS Inhibitors of AmpC Beta-Lactamase (assay without detergent). Potency, µM (series often up to 57.1 µM), actives largely listed as inhibitors. AID 485341, 2010. 330,000 compounds, 0.52% hits. P00811. AmpC nitrocefin hydrolysis, absorbance 480 nm, 0.0001% Triton; further: nearly all actives have a fitted effect of over 20% in size
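20 mM phosphate pH 7.0 + 0.01% (detergent screen) or 0.0001% Triton X-100; 5.3 nM AmpC reagent; cpd preinc 15 min RT; nitrocefin (800 uM stock) to start; A480 q20 s × 4 min; Activity was normalised to no-enzyme and no-compound control wells.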
Pf growth 48h = Primary qHTS for delayed death inhibitors of the malarial parasite plastid, 48 hour incubation; P. falciparum luciferase growth in erythrocytes, 48 h; Potency, µM (titrated, usually from 28.7 µM), actives largely listed as inhibitors; AID 504832, 2011; 310,000 compounds, 5.9% hits
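Compounds are pin-transferred into medium, infected erythrocytes (2% hematocrit, 0.1% parasitemia final) are added, and plates sit one parasite generation at 37 C in 5% CO2. Detection reagent is then added and luminescence measured.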
Pf growth 96h = Primary qHTS for delayed death inhibitors of the malarial parasite plastid, 96 hour incubation. P. falciparum luciferase reporter growth, 96 h. Potency, µM (series often up to 28.7 µM), hits mostly inhibitors. 320,000 compounds, 6.9% hits
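Infected RBCs, 2% Hct / 0.05% parasitemia final; luciferase-reporter P. falciparum; cpd 96 h, 37 C, 5% CO2; luciferase detection reagent; luminescence.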
Sm TGR inh = qHTS Assay for the Inhibitors of Schistosoma Mansoni Peroxiredoxins | Schistosoma mansoni thioredoxin glutathione reductase (TGR), Q962Y6 | purified TGR, DTNB reduction, TNB absorbance 405 nm | Potency, µM (top dose mostly 114 µM), usual class: inhibitors | 360,000 compounds, 3% hits; further: nearly all actives have a fitted effect of over 60% in size
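First, TGR (20 nM dispensed) and NADPH were mixed with compound. Second, a 15 min room-temperature incubation followed. Third, further NADPH and then DTNB were added to start the reaction. Finally, TNB absorbance was monitored kinetically.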
SARS PLP yeast = qHTS of Yeast-based Assay for SARS-CoV PLP. S. cerevisiae expressing SARS-CoV PLpro, growth rescue. AID 485353, 2010. Potency, µM (doses to about 32.9 µM), actives largely listed as activators. 330,000 compounds, 0.19% hits; calls by dose curve; further: nearly all actives have a fitted effect of over 55% in size
Numbers stand for hits. In the library only some 12% were active in any assay of this set; here they are far more common. Unless noted, the call rests on the fitted dose curve; in most records, active means well fitted curve in the direction sought with a large enough effect; inconclusive means small, poorly fitted or top-dose-only effect, or another doubt; inactive means no such curve, though single readings can be large; an effect the other way counts as inactive or inconclusive.

`CCOC(=O)C1CCN(CC(O)COc2ccc(S(=O)(=O)N3CCCC3)cc2[N+](=O)[O-])CC1` (stereo not drawn) gave AmpC inh detg inactive, AmpC no deterg inactive, Pf growth 48h 8.3µM, Pf growth 96h inconclusive, Sm TGR inh inactive and SARS PLP yeast inactive.
Screening Cc1ccc(C)n1-c1ccc(C(=O)O)cc1 returned AmpC inh detg inactive, AmpC no deterg inactive, Pf growth 96h inactive, Sm TGR inh 18µM and SARS PLP yeast inactive.
Screening Cc1cccc(NC(=S)Nc2cccc(C(F)(F)F)c2)n1 returned AmpC inh detg inactive, AmpC no deterg inactive, Pf growth 48h inconclusive, Pf growth 96h inconclusive, Sm TGR inh inactive and SARS PLP yeast inactive.
For Cc1cc(C(C)(C)C)ccc1OCCCCN1CCCC1 the results were AmpC inh detg inactive, AmpC no deterg inactive, Pf growth 48h inconclusive, Pf growth 96h inactive, Sm TGR inh inactive and SARS PLP yeast inactive.
O=C(Cn1ccc2cc(S(=O)(=O)N3CCCCC3)ccc21)NCc1ccccc1F was read as AmpC inh detg inactive, AmpC no deterg 20µM, Pf growth 48h inconclusive, Pf growth 96h inactive, Sm TGR inh inactive and SARS PLP yeast inconclusive.
Screening CCOC(=O)N1CCN(c2c(F)cc3[nH]c(=S)[nH]c3c2Br)CC1 returned AmpC inh detg inactive, AmpC no deterg 28.2µM, Pf growth 48h inconclusive, Sm TGR inh inactive and SARS PLP yeast inactive.
Screening Cc1cccn2c(=O)c3cc(C(=O)NC4CCCCC4)c(=N)n(CCN4CCOCC4)c3nc12 returned AmpC inh detg inactive, AmpC no deterg inactive, Pf growth 48h inconclusive, Pf growth 96h inconclusive, Sm TGR inh inactive and SARS PLP yeast inactive.
N#CC1=C2SCN(C3CCCCC3)CN2C(=O)CC1c1c(F)cccc1Cl (stereo not drawn) was read as AmpC inh detg inactive and Sm TGR inh inconclusive.
Cc1ccccc1-c1nn2c(=O)cc(CN3CCN(C(=O)/C=C/c4ccccc4)CC3)nc2s1 was read as AmpC inh detg inactive and Sm TGR inh 40µM.
For CCOC(=O)c1c(NC(=O)C(F)(OC)C(F)(F)F)sc2c1CCN(C)C2 (stereo not drawn) the results were AmpC inh detg inactive, AmpC no deterg inactive, Pf growth 48h inconclusive, Pf growth 96h 10µM, Sm TGR inh inactive and SARS PLP yeast inactive.
For CCCCOCCCNC(=O)C1CCCCC1 the results were AmpC inh detg inconclusive, AmpC no deterg inactive, Pf growth 48h inactive, Pf growth 96h 8.3µM, Sm TGR inh inactive and SARS PLP yeast inactive.
`COc1ccc(NC(=O)CSc2nc3ccccc3n2Cc2cccc(OC)c2)cc1` gave AmpC inh detg inactive and Sm TGR inh inactive.
`Cc1ccc(-c2c[n+](CC(=O)c3ccc(Br)cc3)c3n2CCCCC3)cc1` gave AmpC inh detg inactive, AmpC no deterg inactive, Pf growth 48h 5.22µM, Pf growth 96h inactive, Sm TGR inh inactive and SARS PLP yeast inactive.
For O=S(=O)(c1ccc(NC(=S)NC2CC2)cc1)N1CCOCC1 the results were AmpC inh detg inactive, AmpC no deterg inactive, Pf growth 48h inactive, Pf growth 96h inactive, Sm TGR inh 16µM and SARS PLP yeast inactive.
Screening CCOC(=O)C1CCCN(C(=O)c2ccc3[nH]c4c(c3c2)CC(C)CC4)C1 (stereo not drawn) returned AmpC inh detg inactive, AmpC no deterg inactive, Pf growth 48h 9.3µM, Pf growth 96h inconclusive, Sm TGR inh inactive and SARS PLP yeast inactive.
Cc1cc(C)c2oc(=O)cc(CN3CCN(Cc4ccccc4)CC3)c2c1 was read as AmpC inh detg inactive, AmpC no deterg inactive, Pf growth 48h 12µM, Pf growth 96h inconclusive, Sm TGR inh inactive and SARS PLP yeast inactive.
`Nc1ccc2nn(-c3ccccc3)nc2c1` gave AmpC inh detg inactive, AmpC no deterg inactive, Pf growth 48h inactive, Pf growth 96h inactive, Sm TGR inh inactive and SARS PLP yeast inactive.
For CCOC(=O)c1c(NC(=S)Nc2ccc(OCC)cc2)sc2c1CCN(C)C2 the results were AmpC inh detg inactive, AmpC no deterg inactive, Pf growth 48h 8.3µM, Pf growth 96h 3.7µM, Sm TGR inh inactive and SARS PLP yeast inactive.
Screening COc1cc(-c2cc(C(=O)NCc3ccc(S(N)(=O)=O)cc3)c3ccccc3n2)cc(OC)c1OC returned AmpC inh detg inconclusive, AmpC no deterg inactive, Pf growth 48h inconclusive, Pf growth 96h inconclusive, Sm TGR inh inactive and SARS PLP yeast inactive.
Cc1sc(NC(=O)CCl)c(C(=O)c2ccccc2)c1C was read as AmpC inh detg inactive, AmpC no deterg inactive, Pf growth 48h 13µM, Pf growth 96h inactive, Sm TGR inh 7.9µM and SARS PLP yeast inactive.
For COc1ccc(/C=C2\SC(=S)N(CCCC(=O)N3CCCCC3CCO)C2=O)cc1 (stereo not drawn) the results were AmpC inh detg inactive, AmpC no deterg inactive, Pf growth 48h inconclusive, Pf growth 96h 8.3µM, Sm TGR inh inactive and SARS PLP yeast inactive.
`CC(C)(C)c1ccc(C(=O)Nc2ccc(NC(=O)c3ccc(Cl)c(Cl)c3)cc2)cc1` gave AmpC inh detg inactive and Sm TGR inh inactive.
For CCC(=O)NC(=S)Nc1cccc(Cl)c1N1CCCCC1 the results were AmpC inh detg inactive, AmpC no deterg inactive, Pf growth 48h 12µM, Pf growth 96h 7.4µM, Sm TGR inh inactive and SARS PLP yeast inactive.
`CCc1ccc2oc(=O)cc(CN3CCC(C)CC3)c2c1` gave AmpC inh detg inconclusive, AmpC no deterg inactive, Pf growth 48h 1.3µM, Pf growth 96h 2.9µM, Sm TGR inh inactive and SARS PLP yeast inactive.
`CCCCCCC1C(C#N)=C(N)OC2=C1C(=O)CC(C)(C)C2` (stereo not drawn) gave AmpC inh detg inconclusive, AmpC no deterg inactive, Pf growth 48h inactive, Pf growth 96h inactive, Sm TGR inh inactive and SARS PLP yeast inactive.
For O=C(c1cccn1-c1nnc(N2CCCC2)s1)N1CCN(c2ccc(Cl)cc2)CC1 the results were AmpC inh detg inactive and Sm TGR inh inactive.
O=C(c1ccc(S(=O)(=O)c2ccccc2Cl)c([N+](=O)[O-])c1)N1CCCCCC1 was read as AmpC inh detg inconclusive, AmpC no deterg inactive, Pf growth 48h inconclusive, Pf growth 96h 13.1µM, Sm TGR inh inactive and SARS PLP yeast inactive.

Compound activity deposited in PubChem by National Center for Advancing Translational Sciences (NCATS).
